Laboratory results reported in publication PMC11006913.

Key:
Assay in all cases: PBM; 200 nM protein, PBS
Details in all cases: dsDNA, one strand shown
HESX1 [1] = molecular target: HESX1 (Homo sapiens, UniProt Q9UBX0 95-180, R165K)
SHOX [2] = molecular target: SHOX (Homo sapiens, UniProt O15266 103-189)
ALX4 [3] = molecular target: ALX4 (Homo sapiens, UniProt Q9H161 200-286)
ALX4 [4] = molecular target: ALX4 (Homo sapiens, UniProt Q9H161 200-286, Q225E)
HESX1 [5] = molecular target: HESX1 (Homo sapiens, UniProt Q9UBX0 95-180)
ALX1 [6] = molecular target: ALX1 (Homo sapiens, UniProt Q15699 118-204, L144V)
ALX3 [7] = molecular target: ALX3 (Homo sapiens, UniProt O95076 139-225, N203Q)
SHOX [8] = molecular target: SHOX (Homo sapiens, UniProt O15266 103-189, R173C)
ALX1 [9] = molecular target: ALX1 (Homo sapiens, UniProt Q15699 118-204, L144R)
ALX3 [10] = molecular target: ALX3 (Homo sapiens, UniProt O95076 139-225)
PROP1 [11] = molecular target: PROP1 (Homo sapiens, UniProt O75360 56-141)
HESX1 [12] = molecular target: HESX1 (Homo sapiens, UniProt Q9UBX0 95-180, R109Q)
PROP1 [13] = molecular target: PROP1 (Homo sapiens, UniProt O75360 56-141, R99H)
ALX3 [14] = molecular target: ALX3 (Homo sapiens, UniProt O95076 139-225, L168Q)
HESX1 [15] = molecular target: HESX1 (Homo sapiens, UniProt Q9UBX0 95-180, P111T)
ALX3 [16] = molecular target: ALX3 (Homo sapiens, UniProt O95076 139-225, L168V)
PROP1 [17] = molecular target: PROP1 (Homo sapiens, UniProt O75360 56-141, F88S)
HESX1 [18] = molecular target: HESX1 (Homo sapiens, UniProt Q9UBX0 95-180, F115L)
ALX1 [19] = molecular target: ALX1 (Homo sapiens, UniProt Q15699 118-204)
ALX3 [20] = molecular target: ALX3 (Homo sapiens, UniProt O95076 139-225, N203S)
Sequence of ALX3 (Homo sapiens, UniProt O95076 139-225, N203S) (O95076 139-225 N203S): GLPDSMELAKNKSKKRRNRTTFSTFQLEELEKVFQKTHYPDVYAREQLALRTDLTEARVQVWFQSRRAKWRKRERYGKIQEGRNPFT

Sequence of ALX1 (Homo sapiens, UniProt Q15699 118-204) (Q15699 118-204): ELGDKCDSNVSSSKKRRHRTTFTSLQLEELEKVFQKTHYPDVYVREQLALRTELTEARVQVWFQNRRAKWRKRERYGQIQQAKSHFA
Sequence of PROP1 (Homo sapiens, UniProt O75360 56-141) (O75360 56-141): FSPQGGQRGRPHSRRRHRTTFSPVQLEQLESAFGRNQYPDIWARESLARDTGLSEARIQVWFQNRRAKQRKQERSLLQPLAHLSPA
Sequence of HESX1 (Homo sapiens, UniProt Q9UBX0 95-180, P111T) (Q9UBX0 95-180 P111T): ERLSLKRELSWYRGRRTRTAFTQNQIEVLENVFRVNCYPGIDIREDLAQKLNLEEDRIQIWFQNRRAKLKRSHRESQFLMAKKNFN
Sequence of ALX1 (Homo sapiens, UniProt Q15699 118-204, L144V) (Q15699 118-204 L144V): as the sequence (Q15699 118-204) above, with L27V counted along it
Sequence of ALX1 (Homo sapiens, UniProt Q15699 118-204, L144R) (Q15699 118-204 L144R): as the sequence (Q15699 118-204) above, with L27R counted along it
Sequence of ALX3 (Homo sapiens, UniProt O95076 139-225) (O95076 139-225): as the sequence (O95076 139-225 N203S) above, with S65N counted along it
Sequence of ALX4 (Homo sapiens, UniProt Q9H161 200-286) (Q9H161 200-286): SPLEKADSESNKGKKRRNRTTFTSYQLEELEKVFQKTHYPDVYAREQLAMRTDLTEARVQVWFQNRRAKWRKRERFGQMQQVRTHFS
Sequence of ALX3 (Homo sapiens, UniProt O95076 139-225, L168Q) (O95076 139-225 L168Q): as the sequence (O95076 139-225 N203S) above, with L30Q, S65N counted along it
Sequence of ALX3 (Homo sapiens, UniProt O95076 139-225, N203Q) (O95076 139-225 N203Q): as the sequence (O95076 139-225 N203S) above, with S65Q counted along it
Sequence of SHOX (Homo sapiens, UniProt O15266 103-189) (O15266 103-189): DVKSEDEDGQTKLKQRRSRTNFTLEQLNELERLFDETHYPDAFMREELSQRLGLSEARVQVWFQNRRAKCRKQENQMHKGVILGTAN
Sequence of HESX1 (Homo sapiens, UniProt Q9UBX0 95-180, F115L) (Q9UBX0 95-180 F115L): as the sequence (Q9UBX0 95-180 P111T) above, with T17P, F21L counted along it
Sequence of ALX4 (Homo sapiens, UniProt Q9H161 200-286, Q225E) (Q9H161 200-286 Q225E): as the sequence (Q9H161 200-286) above, with Q26E counted along it
Sequence of PROP1 (Homo sapiens, UniProt O75360 56-141, R99H) (O75360 56-141 R99H): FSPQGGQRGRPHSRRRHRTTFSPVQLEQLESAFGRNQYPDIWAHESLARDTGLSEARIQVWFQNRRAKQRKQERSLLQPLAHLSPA
Sequence of HESX1 (Homo sapiens, UniProt Q9UBX0 95-180, R109Q) (Q9UBX0 95-180 R109Q): as the sequence (Q9UBX0 95-180 P111T) above, with R15Q, T17P counted along it
Sequence of SHOX (Homo sapiens, UniProt O15266 103-189, R173C) (O15266 103-189 R173C): as the sequence (O15266 103-189) above, with R71C counted along it
Sequence of PROP1 (Homo sapiens, UniProt O75360 56-141, F88S) (O75360 56-141 F88S): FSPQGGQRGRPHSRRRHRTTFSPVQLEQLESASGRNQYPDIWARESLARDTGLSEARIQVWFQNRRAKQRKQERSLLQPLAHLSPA
Sequence of HESX1 (Homo sapiens, UniProt Q9UBX0 95-180) (Q9UBX0 95-180): as the sequence (Q9UBX0 95-180 P111T) above, with T17P counted along it
Sequence of ALX3 (Homo sapiens, UniProt O95076 139-225, L168V) (O95076 139-225 L168V): as the sequence (O95076 139-225 N203S) above, with L30V, S65N counted along it
Sequence of HESX1 (Homo sapiens, UniProt Q9UBX0 95-180, R165K) (Q9UBX0 95-180 R165K): as the sequence (Q9UBX0 95-180 P111T) above, with T17P, R71K counted along it

Sequence	binding signal (HESX1 [1])	binding signal (SHOX [2])	binding signal (ALX4 [3])	binding signal (ALX4 [4])	binding signal (HESX1 [5])	binding signal (ALX1 [6])	binding signal (ALX3 [7])	binding signal (SHOX [8])	binding signal (ALX1 [9])	binding signal (ALX3 [10])	binding signal (PROP1 [11])	binding signal (HESX1 [12])	binding signal (PROP1 [13])	binding signal (ALX3 [14])	binding signal (HESX1 [15])	binding signal (ALX3 [16])	binding signal (PROP1 [17])	binding signal (HESX1 [18])	binding signal (ALX1 [19])	binding signal (ALX3 [20])
ATAATTAT	12.8 upbm affinity estimate (log intensity, higher = more binding, comparable within an allelic series)	12.1 upbm affinity estimate (log intensity, higher = more binding, comparable within an allelic series)	14.2 upbm affinity estimate (log intensity, higher = more binding, comparable within an allelic series)	13.7 upbm affinity estimate (log intensity, higher = more binding, comparable within an allelic series)	12.8 upbm affinity estimate (log intensity, higher = more binding, comparable within an allelic series)	11.9 upbm affinity estimate (log intensity, higher = more binding, comparable within an allelic series)	8.72 upbm affinity estimate (log intensity, higher = more binding, comparable within an allelic series)	9.85 upbm affinity estimate (log intensity, higher = more binding, comparable within an allelic series)	11.6 upbm affinity estimate (log intensity, higher = more binding, comparable within an allelic series)	12.7 upbm affinity estimate (log intensity, higher = more binding, comparable within an allelic series)	11.8 upbm affinity estimate (log intensity, higher = more binding, comparable within an allelic series)	9.01 upbm affinity estimate (log intensity, higher = more binding, comparable within an allelic series)	11.5 upbm affinity estimate (log intensity, higher = more binding, comparable within an allelic series)	10.8 upbm affinity estimate (log intensity, higher = more binding, comparable within an allelic series)	11.2 upbm affinity estimate (log intensity, higher = more binding, comparable within an allelic series)	10.4 upbm affinity estimate (log intensity, higher = more binding, comparable within an allelic series)	8.04 upbm affinity estimate (log intensity, higher = more binding, comparable within an allelic series)	7.94 upbm affinity estimate (log intensity, higher = more binding, comparable within an allelic series)	12.5 upbm affinity estimate (log intensity, higher = more binding, comparable within an allelic series)	8.79 upbm affinity estimate (log intensity, higher = more binding, comparable within an allelic series)
TAATTACA	12.5 upbm affinity estimate (log intensity, higher = more binding, comparable within an allelic series)	12.1 upbm affinity estimate (log intensity, higher = more binding, comparable within an allelic series)	14.2 upbm affinity estimate (log intensity, higher = more binding, comparable within an allelic series)	13.5 upbm affinity estimate (log intensity, higher = more binding, comparable within an allelic series)	12.6 upbm affinity estimate (log intensity, higher = more binding, comparable within an allelic series)	11.9 upbm affinity estimate (log intensity, higher = more binding, comparable within an allelic series)	8.51 upbm affinity estimate (log intensity, higher = more binding, comparable within an allelic series)	9.87 upbm affinity estimate (log intensity, higher = more binding, comparable within an allelic series)	11.5 upbm affinity estimate (log intensity, higher = more binding, comparable within an allelic series)	12.7 upbm affinity estimate (log intensity, higher = more binding, comparable within an allelic series)	11.8 upbm affinity estimate (log intensity, higher = more binding, comparable within an allelic series)	9.27 upbm affinity estimate (log intensity, higher = more binding, comparable within an allelic series)	11.5 upbm affinity estimate (log intensity, higher = more binding, comparable within an allelic series)	10.8 upbm affinity estimate (log intensity, higher = more binding, comparable within an allelic series)	11.1 upbm affinity estimate (log intensity, higher = more binding, comparable within an allelic series)	10.3 upbm affinity estimate (log intensity, higher = more binding, comparable within an allelic series)	7.98 upbm affinity estimate (log intensity, higher = more binding, comparable within an allelic series)	7.89 upbm affinity estimate (log intensity, higher = more binding, comparable within an allelic series)	12.5 upbm affinity estimate (log intensity, higher = more binding, comparable within an allelic series)	8.62 upbm affinity estimate (log intensity, higher = more binding, comparable within an allelic series)
AATTAATA	12.2 upbm affinity estimate (log intensity, higher = more binding, comparable within an allelic series)	12 upbm affinity estimate (log intensity, higher = more binding, comparable within an allelic series)	14 upbm affinity estimate (log intensity, higher = more binding, comparable within an allelic series)	13.4 upbm affinity estimate (log intensity, higher = more binding, comparable within an allelic series)	12.1 upbm affinity estimate (log intensity, higher = more binding, comparable within an allelic series)	11.8 upbm affinity estimate (log intensity, higher = more binding, comparable within an allelic series)	8.72 upbm affinity estimate (log intensity, higher = more binding, comparable within an allelic series)	9.56 upbm affinity estimate (log intensity, higher = more binding, comparable within an allelic series)	11.6 upbm affinity estimate (log intensity, higher = more binding, comparable within an allelic series)	12.5 upbm affinity estimate (log intensity, higher = more binding, comparable within an allelic series)	11.3 upbm affinity estimate (log intensity, higher = more binding, comparable within an allelic series)	9.32 upbm affinity estimate (log intensity, higher = more binding, comparable within an allelic series)	11.4 upbm affinity estimate (log intensity, higher = more binding, comparable within an allelic series)	10.7 upbm affinity estimate (log intensity, higher = more binding, comparable within an allelic series)	10.8 upbm affinity estimate (log intensity, higher = more binding, comparable within an allelic series)	10.3 upbm affinity estimate (log intensity, higher = more binding, comparable within an allelic series)	8.02 upbm affinity estimate (log intensity, higher = more binding, comparable within an allelic series)	8.27 upbm affinity estimate (log intensity, higher = more binding, comparable within an allelic series)	12.3 upbm affinity estimate (log intensity, higher = more binding, comparable within an allelic series)	8.82 upbm affinity estimate (log intensity, higher = more binding, comparable within an allelic series)
GCTAATTA	13.8 upbm affinity estimate (log intensity, higher = more binding, comparable within an allelic series)	13.5 upbm affinity estimate (log intensity, higher = more binding, comparable within an allelic series)	14.6 upbm affinity estimate (log intensity, higher = more binding, comparable within an allelic series)	14.4 upbm affinity estimate (log intensity, higher = more binding, comparable within an allelic series)	13.6 upbm affinity estimate (log intensity, higher = more binding, comparable within an allelic series)	12.4 upbm affinity estimate (log intensity, higher = more binding, comparable within an allelic series)	8.53 upbm affinity estimate (log intensity, higher = more binding, comparable within an allelic series)	10.9 upbm affinity estimate (log intensity, higher = more binding, comparable within an allelic series)	12 upbm affinity estimate (log intensity, higher = more binding, comparable within an allelic series)	13 upbm affinity estimate (log intensity, higher = more binding, comparable within an allelic series)	12.1 upbm affinity estimate (log intensity, higher = more binding, comparable within an allelic series)	10.5 upbm affinity estimate (log intensity, higher = more binding, comparable within an allelic series)	12.3 upbm affinity estimate (log intensity, higher = more binding, comparable within an allelic series)	11.4 upbm affinity estimate (log intensity, higher = more binding, comparable within an allelic series)	12.4 upbm affinity estimate (log intensity, higher = more binding, comparable within an allelic series)	11.2 upbm affinity estimate (log intensity, higher = more binding, comparable within an allelic series)	8.03 upbm affinity estimate (log intensity, higher = more binding, comparable within an allelic series)	8.29 upbm affinity estimate (log intensity, higher = more binding, comparable within an allelic series)	13.1 upbm affinity estimate (log intensity, higher = more binding, comparable within an allelic series)	8.71 upbm affinity estimate (log intensity, higher = more binding, comparable within an allelic series)
GTAATTAC	12.5 upbm affinity estimate (log intensity, higher = more binding, comparable within an allelic series)	12.4 upbm affinity estimate (log intensity, higher = more binding, comparable within an allelic series)	14.3 upbm affinity estimate (log intensity, higher = more binding, comparable within an allelic series)	13.5 upbm affinity estimate (log intensity, higher = more binding, comparable within an allelic series)	12.6 upbm affinity estimate (log intensity, higher = more binding, comparable within an allelic series)	12.1 upbm affinity estimate (log intensity, higher = more binding, comparable within an allelic series)	8.56 upbm affinity estimate (log intensity, higher = more binding, comparable within an allelic series)	9.86 upbm affinity estimate (log intensity, higher = more binding, comparable within an allelic series)	11.7 upbm affinity estimate (log intensity, higher = more binding, comparable within an allelic series)	12.7 upbm affinity estimate (log intensity, higher = more binding, comparable within an allelic series)	11.8 upbm affinity estimate (log intensity, higher = more binding, comparable within an allelic series)	9.11 upbm affinity estimate (log intensity, higher = more binding, comparable within an allelic series)	11.6 upbm affinity estimate (log intensity, higher = more binding, comparable within an allelic series)	10.7 upbm affinity estimate (log intensity, higher = more binding, comparable within an allelic series)	11 upbm affinity estimate (log intensity, higher = more binding, comparable within an allelic series)	10.2 upbm affinity estimate (log intensity, higher = more binding, comparable within an allelic series)	8.06 upbm affinity estimate (log intensity, higher = more binding, comparable within an allelic series)	7.87 upbm affinity estimate (log intensity, higher = more binding, comparable within an allelic series)	12.5 upbm affinity estimate (log intensity, higher = more binding, comparable within an allelic series)	8.69 upbm affinity estimate (log intensity, higher = more binding, comparable within an allelic series)
AATAATTA	13 upbm affinity estimate (log intensity, higher = more binding, comparable within an allelic series)	12.1 upbm affinity estimate (log intensity, higher = more binding, comparable within an allelic series)	14.2 upbm affinity estimate (log intensity, higher = more binding, comparable within an allelic series)	13.7 upbm affinity estimate (log intensity, higher = more binding, comparable within an allelic series)	13 upbm affinity estimate (log intensity, higher = more binding, comparable within an allelic series)	11.9 upbm affinity estimate (log intensity, higher = more binding, comparable within an allelic series)	8.63 upbm affinity estimate (log intensity, higher = more binding, comparable within an allelic series)	9.86 upbm affinity estimate (log intensity, higher = more binding, comparable within an allelic series)	11.7 upbm affinity estimate (log intensity, higher = more binding, comparable within an allelic series)	12.8 upbm affinity estimate (log intensity, higher = more binding, comparable within an allelic series)	11.8 upbm affinity estimate (log intensity, higher = more binding, comparable within an allelic series)	9.38 upbm affinity estimate (log intensity, higher = more binding, comparable within an allelic series)	11.6 upbm affinity estimate (log intensity, higher = more binding, comparable within an allelic series)	10.9 upbm affinity estimate (log intensity, higher = more binding, comparable within an allelic series)	11.5 upbm affinity estimate (log intensity, higher = more binding, comparable within an allelic series)	10.6 upbm affinity estimate (log intensity, higher = more binding, comparable within an allelic series)	7.89 upbm affinity estimate (log intensity, higher = more binding, comparable within an allelic series)	8.2 upbm affinity estimate (log intensity, higher = more binding, comparable within an allelic series)	12.5 upbm affinity estimate (log intensity, higher = more binding, comparable within an allelic series)	8.7 upbm affinity estimate (log intensity, higher = more binding, comparable within an allelic series)
TTAATTAA	13.7 upbm affinity estimate (log intensity, higher = more binding, comparable within an allelic series)	13.3 upbm affinity estimate (log intensity, higher = more binding, comparable within an allelic series)	14.7 upbm affinity estimate (log intensity, higher = more binding, comparable within an allelic series)	14.7 upbm affinity estimate (log intensity, higher = more binding, comparable within an allelic series)	13.6 upbm affinity estimate (log intensity, higher = more binding, comparable within an allelic series)	12.3 upbm affinity estimate (log intensity, higher = more binding, comparable within an allelic series)	8.75 upbm affinity estimate (log intensity, higher = more binding, comparable within an allelic series)	11.2 upbm affinity estimate (log intensity, higher = more binding, comparable within an allelic series)	11.9 upbm affinity estimate (log intensity, higher = more binding, comparable within an allelic series)	13 upbm affinity estimate (log intensity, higher = more binding, comparable within an allelic series)	12.3 upbm affinity estimate (log intensity, higher = more binding, comparable within an allelic series)	11.2 upbm affinity estimate (log intensity, higher = more binding, comparable within an allelic series)	12.4 upbm affinity estimate (log intensity, higher = more binding, comparable within an allelic series)	11.7 upbm affinity estimate (log intensity, higher = more binding, comparable within an allelic series)	12.6 upbm affinity estimate (log intensity, higher = more binding, comparable within an allelic series)	11.6 upbm affinity estimate (log intensity, higher = more binding, comparable within an allelic series)	8.42 upbm affinity estimate (log intensity, higher = more binding, comparable within an allelic series)	8.85 upbm affinity estimate (log intensity, higher = more binding, comparable within an allelic series)	12.9 upbm affinity estimate (log intensity, higher = more binding, comparable within an allelic series)	8.98 upbm affinity estimate (log intensity, higher = more binding, comparable within an allelic series)
